# Sampled rows, rich in hits. Any-hit rate of the full collection: about 1.3%.
# PINK1 modulator = A Quantitative High throughput Screen to Identify Chemical Modulators of PINK1 Expression; PINK1 immunofluorescence, high-content cytometry, 24 h; Potency, µM (top dose mostly 76.6 µM), without a hit: top-dose activation (PINK1 increase), most hits filed as activators; 0.2% of 410,000 active; AID 624263, 2012; active = well fitted activation curve with a large enough effect; inconclusive = small, poorly fitted or top-dose-only effect; cell line not stated here; also: potency is read from the fitted curve at half-maximal effect; % of control where 0% means no effect; nearly all actives have a fitted effect of over 65% in size
#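 Cells are seeded, rested 12 hours, then given compound at five concentrations or DMSO for 24 hours. After fixation, blocking and antibody staining, PINK1 amount and mitochondrial localization are scored; CCCP serves as control.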
# Giardia killer = Small Molecules that selectively kill Giardia lamblia: qHTS | activity change, % at 7.66 µM, hits read low | AID 540267, 2011 | 0.15% of 340,000 active | Giardia lamblia trophozoite viability; in the data active = activity change below about -80%; inconclusive = between about -30% and that limit;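 also: parasites exposed to compound for two days anaerobically before the ATP read; % is scaled to controls: 0 for no effect and ±100 for the full control effect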
#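 Compounds were tested on trophozoites seeded at 100 cells/well and held 48 hrs at 37 deg C anaerobically. An ATP-based luminescent kit measured the remaining live cells.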
# ERG-DNA inh = qHTS for Small Molecule Inhibitors of the ERG Ets/DNA interaction. Transcriptional regulator ERG (Homo sapiens), P11308. fluorescence polarization, His-ERG Ets domain / labelled DNA. Potency, µM (highest dose often 76.9 µM), for inactives: top-dose FP activity, negative = inhibition, most hits filed as inhibitors. 0.028% of 370,000 active; active = well fitted inhibition curve with a large enough effect in the polarisation, with a control signal flat; inconclusive = small, poorly fitted or top-dose-only effect, or effect the other way, or a change in a side signal; inactive = no such curve, though single readings can be large or run the other way; the % refers to the polarisation;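 also: polarization taken with two DNA probes labelled with fluorescein and Texas red; potency is read from the fitted curve at half-maximal effect; % of control where 0% means no effect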
#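 His-tagged ERG Ets domain (1 uM in the protein solution; 300mM KCl, 50mM Tris-HCl, 1mM EDTA, 1mM DTT, pH 7.5) received compound, then a probe mix of 5 nM fluorescein-DNA and 100nM Texas-615-DNA. Fluorescence polarization was read for both dyes.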
# PTHR1 ag = qHTS for PTHR1 Agonists: Primary Screen; HEK293 GP2 PTHR1 cells, GloSensor cAMP luminescence, 1 h; Potency, µM (series often up to 115 µM), for inactives: at the top dose activation, hits mostly activators; 0.075% of 410,000 active; also: potency is read from the fitted curve at half-maximal effect; nearly all actives have a fitted effect of over 55% in size
# Target sequence (Q03431 whole entry, looked up): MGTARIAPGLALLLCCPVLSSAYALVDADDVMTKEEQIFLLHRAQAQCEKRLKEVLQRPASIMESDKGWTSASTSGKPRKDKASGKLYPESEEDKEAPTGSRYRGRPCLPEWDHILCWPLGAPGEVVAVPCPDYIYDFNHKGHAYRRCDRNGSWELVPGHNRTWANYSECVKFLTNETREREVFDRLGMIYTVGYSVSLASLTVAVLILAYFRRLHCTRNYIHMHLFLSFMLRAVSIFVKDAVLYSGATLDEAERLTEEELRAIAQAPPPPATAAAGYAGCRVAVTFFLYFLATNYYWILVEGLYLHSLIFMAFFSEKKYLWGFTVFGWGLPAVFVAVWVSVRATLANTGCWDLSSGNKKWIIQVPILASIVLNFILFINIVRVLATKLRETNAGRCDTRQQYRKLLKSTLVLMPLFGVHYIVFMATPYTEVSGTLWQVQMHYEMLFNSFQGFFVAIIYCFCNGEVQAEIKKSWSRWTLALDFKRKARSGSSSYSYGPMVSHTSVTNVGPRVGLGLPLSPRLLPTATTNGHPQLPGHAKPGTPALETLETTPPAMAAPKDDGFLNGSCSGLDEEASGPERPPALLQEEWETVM
#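 HEK-293-derived GP2 cells expressing PTHR1 and a GloSensor cAMP reporter, 3,000/well, plated overnight, given luciferin plus IBMX (each 0.5 mM as added) for 1 h at 37 °C, then compound for 1 h at 37 °C. Luminescence was read after 15 min at room temperature.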
# miR-21 reporter = qHTS Assay for Modulators of miRNAs and/orActivators of miR-21. HeLa miR-21 FLuc reporter, luciferase, 48 h. Potency, µM (series often up to 38.3 µM), without a hit: at the top dose activity change, positive = activation, hits mostly activators. 340,000 tested, under 10 active;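 also: % of control where 0% means no effect; miR-21 action dims this reporter so a rising signal means less miR-21 action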
#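 Compounds were titrated across several concentrations (up to approximately 40 uM) and incubated 48 hours with HeLa miR-21-FLuc reporter cells (miR-21 target sequence downstream of FLuc, endogenous miR-21). Readout was firefly luciferase luminescence after lytic detection reagent.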
# 12-LOX inh = Primary qHTS assay for inhibitors of human arachidonate 12S-lipoxygenase (ALOX12): Round 2. purified 12hLO, xylenol orange hydroperoxide absorbance. Potency, µM (top dose mostly 108 µM), for inactives: top-dose activity change, negative = inhibition, usual class: inhibitors. 1.1% of 580,000 active. AID 1671190, 2021; also: potency is read from the fitted curve at half-maximal effect; % is scaled to controls: 0 for no effect and ±100 for the full control effect
#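 Hydroperoxide product was detected by ferrous iron/xylenol orange as the 573 to 405 nm absorbance ratio. Arachidonic acid at 40 uM (final) was turned over for 30 min at room temperature by 150 nM human 12hLO, pH 7.0 Hepes buffer, after 15 min compound preincubation.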
# Numbers without * were called inactive; i = inactive; u = inconclusive; x = no result shown; ! = not confirmed by another sample; [ ] = dose if it differs, or a comment. Unless noted, calls follow the shape of the dose curve; as a rule, active = well fitted curve in the direction sought with a large enough effect; inconclusive = small, poorly fitted or top-dose-only effect, or another doubt; inactive = no such curve, though single readings can be large; an effect the other way counts as inactive or inconclusive.
SMILES,PINK1 modulator,Giardia killer,ERG-DNA inh,PTHR1 ag,miR-21 reporter,12-LOX inh
CN=c1scc(-c2ccccc2F)n1/N=C/c1ccc(O)c(O)c1O,3%,-103*,-2%,-51%,16%,35µM*
Cc1nn(C)cc1C(=O)N1C[C@@H](CO)[C@H](c2ccncc2)C1,x,x,x,x,x,50µM*
CCC(=O)N/C(N)=N/c1nc(C)c2cc(C)ccc2n1,x,x,x,x,x,11%
COc1cc(/C=N/NC(N)=S)ccc1OCc1ccc(C)cc1,1%,0,-1%,-8%,-19%,45µM*
N#CCCN1CCN(CCC#N)c2ccccc21,-2%,-8,-2%,i,x,28µM*
N#CCCN1CCN(c2cc(C(=O)O)c3cc(NC(=O)C4CCCC4)ccc3n2)CC1,x,x,x,x,x,-84%
CCN(CC(=O)Nc1ccc(Cl)c(C(F)(F)F)c1)CC(=O)NC1CCS(=O)(=O)C1 (stereo not given),1%,1,9%,i,0%,-6%
O=c1c2ccccc2nc(-c2ccccc2)n1O,0%,-3,4%,i,x,u
O=C(NC[C@H]1CCCO1)c1cccc2c1C(=O)c1ccc(-c3ccc(F)cc3OCc3ccccc3)cc1S2(=O)=O,1%,-8,-4%,-7%,x,u
CC(C)C(=O)N1CCN(c2nc3c(s2)CC(C(=O)Nc2ccc(Cl)cc2)CC3)CC1 (stereo not given),x,x,x,x,x,32µM*
CCOC(=O)N1CCN(C(=O)c2ccc3c(=O)n(Cc4ccc(Cl)cc4)c(=S)[nH]c3c2)CC1,3%,-18,0%,-13%,-2%,-6%
COc1ccc(-c2cc(C(F)(F)F)c(C#N)c(SCC(=O)Nc3cccc(C)c3)n2)cc1,-1%,x,9%,i,3%,-20%
COC(=O)[C@@]1(Cc2ccc(OC)cc2)[C@H]2c3cc(C(=O)N4CCCC4)n(CCN4CCOCC4)c3C[C@H]2CN1C(=O)c1ccccc1,0%,x,x,0%,x,-8%
Cc1cccc(C)c1Nc1n[nH]c(=S)s1,1%,x,x,i,x,u
COc1ccc(/C=C2\SC(=S)N(CCCC(=O)N3CCOCC3)C2=O)cc1,1%,-2,-10%,-11%,x,45µM*
CCC(=O)N1CCN(c2nc3c(s2)CC(C(=O)Nc2ccc(CC)cc2)CC3)CC1 (stereo not given),x,x,x,x,x,17%
Cc1ccc(-c2cc(C(=O)Nc3cccnc3)c3ccccc3n2)o1,x,21,x,i,-1%,10µM*
Fc1ccc(Nc2ccnc(-c3ccc4c(c3)OCO4)n2)cc1,0%,x,x,x,x,18µM*
C=CCNC(=S)N/N=C1/CCC=C1CCCCC,x,x,x,x,x,35µM*
CCCN1CCC(=O)N(CCSc2ccccc2)CC1,3%,-8,-3%,-15%,-27%,-3%
Oc1ccc(/C=N/n2cc(-c3ccccc3)[nH]c2=S)cc1,0%,-1,3%,-14%,-1%,16µM*
CCn1cc[n+](C)c1P(c1ccccc1)c1ccccc1,3%,-10,3%,-83%,21%,40µM*
Cn1c(SCC(=O)C(C)(C)C)nnc1-c1ccncc1,6%[38.3 µM],2,-1%,i,-4%,20%
COc1ccc(CCN(C)C(=O)C2CCCN(C3CCN(Cc4ccccc4)CC3)C2)cc1OC (stereo not given),0%,-25,2%,i,-2%,0.32µM*!
C=C(C)CNC(=S)NNC(=O)CCn1c2ccc(Cl)cc2c2cc(Cl)ccc21,0%,28,9%,-63%,-2%,32µM*
SMILES,PINK1 modulator,Giardia killer,ERG-DNA inh,PTHR1 ag,miR-21 reporter,12-LOX inh
COc1ccc(C(=O)Oc2cccc(/C=N/NC(N)=S)c2)cc1,1%,-1,9%,-78%,-12%,40µM*
S=C(NCCc1ccc(Cl)cc1)NC1CCCC1,-1%,3,-3%,-24%,-19%,u
COc1ccc(Nc2cc3c(cn2)cc(-c2cccc(C(F)(F)F)c2)n3C)cc1,x,x,x,x,x,45µM*
O=S1(=O)CC(N2CCCCC2)CN1Cc1cn(Cc2ccc(Cl)cc2)nn1 (stereo not given),0%,x,x,-22%,x,0%
CCn1c(CSc2ncn[nH]2)nc2cc(C(=O)O)ccc21,0%,32,35µM*,8%,3%,-27%
COC1=C(Br)C(=O)c2ncccc2C1=O,-1%,5,28%,-71%,x,25µM*
COc1ccc(S(=O)(=O)Nc2cc3c(C(C)=O)c(C)oc3c3ccccc23)cc1,2%,5,-3%,i,24%,40%
CCOc1ccccc1OCC(=O)Nc1cc2c(cc1C(=O)O)OCCCO2,1%,-8,-8%,-23%,4%,u
CC(C)(C)c1csc(NC(=O)c2ccccc2O)n1,28µM*,-5,5%,-37%,21%,u
CCN(CC)S(=O)(=O)c1ccc(OC)c(NC(=O)C(C)Oc2ccc3c(C)cc(=O)oc3c2)c1 (stereo not given),17%,15,-2%,-9%,-3%,-26%
O=[N+]([O-])C(=C1SCCS1)C(=C(Cl)Cl)N1CCCCC1,4%,1,-2%,-11%,-2%,u
CC(N1CCOC1=O)S(=O)(=O)c1ccccc1 (stereo not given),-2%,-12,-5%,i,0%,35µM*
O=C(CCN1CCC(c2ccccc2)C1)c1ccco1 (stereo not given),x,x,x,x,x,-23%
CNC(=S)NCCc1ccccc1,1%,31,-2%,i,1%,u
CCC(=O)N/C(N)=N/c1nc(C)c2cc(OC)ccc2n1,3.5µM*,-1,10%,-4%[57.5 µM],-28%,u
O=C1ON=C(c2ccccc2)/C1=C/c1ccc(OS(=O)(=O)c2ccccc2)cc1,5%,43,x,i,-16%,18µM*
CCCCC(=O)Nc1sc(C(=O)N(CC)CC)c(C)c1C(=O)OC,-1%,-20,8%,i,-10%,35µM*
S=C1NC2=C(CCC/C2=C\c2ccccc2)C(c2ccccc2)N1 (stereo not given),6%,1,-2%,i,-11%,u
COc1ccc(C(=O)Nc2nc3c(s2)C[C@@H]2[C@](C)(CO)[C@H](O)CC[C@@]2(C)[C@@H]3CC(=O)N2CCOCC2)cc1,x,x,x,x,x,89µM*
S=C(NCCCc1ccccc1)Nc1ccccc1,1%,14,-5%,i,-6%,u
CCNc1nc(-c2ccc3c(c2)CCC(=O)N3)cs1,x,x,x,x,x,20µM*

# Screening data deposited in PubChem by National Center for Advancing Translational Sciences (NCATS).
